The full data set covers some 7,900 targets. This sample favours those with a hit. About 0.6% of all pairs of compound and target were hits. Values without a mark were called inactive.
These targets were tested with C1=CC=C(C=C1)[C@H](COC2=CC3=C(C=C2)NC(=O)N3)NC(=O)C4=CC=CN(C4=O)CC5=CC(=C(C=C5)F)F (assay: log2 fold change, soluble protein after heating vs DMSO (PISA); higher = thermal stabilisation; K562 cells, 10 uM, 30 min; active = over 0.2 and 3.5 SD of the protein, either way, in both replicates (recomputed)).
Procedure, shortened: (§1)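 K562 cells at 2×10^6 cells/mL were treated for 30 min with 10 μM compound, and aliquots were heated for 3 min over 48°C-58°C before pooling. Extraction used PBS with 0.5% NP-40 at 4°C, and soluble protein was the supernatant after 21,000xg for 90 min, measured by TMTpro 16plex LC-MS/MS with channel sums equalised. Thermal stability values, relative to control samples and from duplicates, are log2 fold changes.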

Chain of UniProt Q8NEB9 (Q8NEB9 whole entry, looked up): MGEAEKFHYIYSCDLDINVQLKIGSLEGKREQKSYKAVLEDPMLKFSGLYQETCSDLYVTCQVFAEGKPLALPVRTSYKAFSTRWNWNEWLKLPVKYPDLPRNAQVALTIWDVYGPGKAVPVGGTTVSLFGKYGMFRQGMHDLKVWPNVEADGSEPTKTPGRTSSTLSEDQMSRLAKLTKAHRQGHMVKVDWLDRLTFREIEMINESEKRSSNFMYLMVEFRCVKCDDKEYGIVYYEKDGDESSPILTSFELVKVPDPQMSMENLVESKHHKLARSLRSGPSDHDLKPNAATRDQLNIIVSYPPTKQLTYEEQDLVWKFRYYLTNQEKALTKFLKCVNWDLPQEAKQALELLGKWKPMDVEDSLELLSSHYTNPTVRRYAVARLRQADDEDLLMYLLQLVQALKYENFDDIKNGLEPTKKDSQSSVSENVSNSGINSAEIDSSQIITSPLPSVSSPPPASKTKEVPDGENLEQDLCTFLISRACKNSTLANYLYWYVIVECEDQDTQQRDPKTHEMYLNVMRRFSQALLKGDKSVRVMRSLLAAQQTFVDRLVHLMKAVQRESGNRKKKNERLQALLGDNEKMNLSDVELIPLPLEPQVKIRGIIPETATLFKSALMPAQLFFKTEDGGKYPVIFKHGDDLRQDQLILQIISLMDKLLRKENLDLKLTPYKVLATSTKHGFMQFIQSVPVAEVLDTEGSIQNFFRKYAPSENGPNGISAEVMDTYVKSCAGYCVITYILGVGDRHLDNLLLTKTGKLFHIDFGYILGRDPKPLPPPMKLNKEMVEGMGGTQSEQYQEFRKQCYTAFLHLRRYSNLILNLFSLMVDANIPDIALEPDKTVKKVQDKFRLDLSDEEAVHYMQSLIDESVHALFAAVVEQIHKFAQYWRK
Chain of UniProt Q9UHX1 (Q9UHX1 whole entry, looked up): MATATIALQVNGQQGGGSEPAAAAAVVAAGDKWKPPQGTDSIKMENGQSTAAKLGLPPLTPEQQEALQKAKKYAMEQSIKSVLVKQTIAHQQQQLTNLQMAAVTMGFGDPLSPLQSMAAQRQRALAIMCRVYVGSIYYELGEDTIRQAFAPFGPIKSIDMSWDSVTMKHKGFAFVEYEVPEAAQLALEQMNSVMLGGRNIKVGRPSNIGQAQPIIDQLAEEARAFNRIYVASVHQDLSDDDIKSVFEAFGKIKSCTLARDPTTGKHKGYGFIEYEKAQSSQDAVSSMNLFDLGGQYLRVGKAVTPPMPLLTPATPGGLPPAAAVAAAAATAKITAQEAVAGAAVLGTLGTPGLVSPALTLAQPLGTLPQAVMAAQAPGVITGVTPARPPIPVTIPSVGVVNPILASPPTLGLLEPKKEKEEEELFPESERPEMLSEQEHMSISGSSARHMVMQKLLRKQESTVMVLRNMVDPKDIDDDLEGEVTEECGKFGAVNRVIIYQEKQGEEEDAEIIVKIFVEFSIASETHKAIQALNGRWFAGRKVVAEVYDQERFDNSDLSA
Chain of UniProt P78356 (P78356 whole entry, looked up): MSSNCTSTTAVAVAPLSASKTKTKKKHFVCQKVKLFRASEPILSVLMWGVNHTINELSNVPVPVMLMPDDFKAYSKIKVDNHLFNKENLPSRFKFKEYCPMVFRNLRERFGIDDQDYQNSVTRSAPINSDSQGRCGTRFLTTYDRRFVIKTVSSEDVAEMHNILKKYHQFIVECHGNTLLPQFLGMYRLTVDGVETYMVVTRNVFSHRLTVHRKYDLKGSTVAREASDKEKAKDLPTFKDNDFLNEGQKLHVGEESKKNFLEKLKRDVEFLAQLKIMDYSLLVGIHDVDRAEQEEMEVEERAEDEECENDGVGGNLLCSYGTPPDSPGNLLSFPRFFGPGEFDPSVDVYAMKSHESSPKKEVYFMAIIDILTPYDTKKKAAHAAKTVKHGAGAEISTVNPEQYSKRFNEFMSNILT
Chain of UniProt P25788 (P25788 whole entry, looked up): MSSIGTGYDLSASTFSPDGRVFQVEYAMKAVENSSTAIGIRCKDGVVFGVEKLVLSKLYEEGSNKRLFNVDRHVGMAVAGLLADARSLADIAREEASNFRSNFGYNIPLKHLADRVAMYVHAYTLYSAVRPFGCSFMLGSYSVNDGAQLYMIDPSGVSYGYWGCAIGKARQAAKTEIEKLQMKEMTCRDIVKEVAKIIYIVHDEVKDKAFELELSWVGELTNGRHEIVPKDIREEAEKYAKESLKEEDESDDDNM
Chain of UniProt Q16401 (Q16401 whole entry, looked up): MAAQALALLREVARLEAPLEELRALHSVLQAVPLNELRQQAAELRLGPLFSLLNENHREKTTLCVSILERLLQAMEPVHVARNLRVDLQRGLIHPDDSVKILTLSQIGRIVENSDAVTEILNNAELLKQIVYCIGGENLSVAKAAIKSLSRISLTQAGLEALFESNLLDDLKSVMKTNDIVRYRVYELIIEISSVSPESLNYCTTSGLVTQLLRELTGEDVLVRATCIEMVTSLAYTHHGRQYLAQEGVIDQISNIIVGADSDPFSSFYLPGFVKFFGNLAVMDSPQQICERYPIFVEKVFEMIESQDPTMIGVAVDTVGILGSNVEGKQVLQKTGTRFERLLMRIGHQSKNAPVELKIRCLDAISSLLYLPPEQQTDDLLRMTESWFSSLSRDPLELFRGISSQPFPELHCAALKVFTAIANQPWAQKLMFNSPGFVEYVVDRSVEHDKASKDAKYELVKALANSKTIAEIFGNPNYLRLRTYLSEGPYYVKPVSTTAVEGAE
Chain of UniProt P49585 (P49585 whole entry, looked up): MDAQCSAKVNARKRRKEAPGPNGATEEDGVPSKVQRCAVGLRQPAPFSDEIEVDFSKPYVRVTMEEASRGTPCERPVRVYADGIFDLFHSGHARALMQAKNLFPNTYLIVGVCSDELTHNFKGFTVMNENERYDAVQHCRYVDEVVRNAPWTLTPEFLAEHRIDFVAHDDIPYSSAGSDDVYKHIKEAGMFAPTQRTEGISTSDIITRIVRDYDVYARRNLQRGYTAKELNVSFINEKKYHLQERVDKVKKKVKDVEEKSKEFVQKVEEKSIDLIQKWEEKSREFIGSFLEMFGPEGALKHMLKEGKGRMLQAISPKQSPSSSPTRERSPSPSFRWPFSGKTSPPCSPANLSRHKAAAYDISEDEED
Chain of UniProt P40425 (P40425 whole entry, looked up): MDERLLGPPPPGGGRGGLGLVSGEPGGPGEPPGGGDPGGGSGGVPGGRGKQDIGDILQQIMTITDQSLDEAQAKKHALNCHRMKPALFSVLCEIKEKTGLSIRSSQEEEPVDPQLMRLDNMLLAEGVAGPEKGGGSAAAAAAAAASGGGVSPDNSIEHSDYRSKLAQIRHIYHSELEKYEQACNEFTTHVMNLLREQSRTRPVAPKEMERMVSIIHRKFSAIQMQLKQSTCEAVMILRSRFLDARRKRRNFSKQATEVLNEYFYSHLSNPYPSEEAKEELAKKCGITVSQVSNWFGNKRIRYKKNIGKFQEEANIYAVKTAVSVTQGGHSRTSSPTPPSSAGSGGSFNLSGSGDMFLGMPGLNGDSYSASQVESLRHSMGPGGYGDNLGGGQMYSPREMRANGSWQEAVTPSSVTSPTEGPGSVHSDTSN
Chain of UniProt Q15004 (Q15004 whole entry, looked up): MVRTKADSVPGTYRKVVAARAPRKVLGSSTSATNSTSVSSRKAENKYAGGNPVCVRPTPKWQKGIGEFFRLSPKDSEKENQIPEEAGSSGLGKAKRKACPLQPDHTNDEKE
Chain of UniProt Q9NW08 (Q9NW08 whole entry, looked up): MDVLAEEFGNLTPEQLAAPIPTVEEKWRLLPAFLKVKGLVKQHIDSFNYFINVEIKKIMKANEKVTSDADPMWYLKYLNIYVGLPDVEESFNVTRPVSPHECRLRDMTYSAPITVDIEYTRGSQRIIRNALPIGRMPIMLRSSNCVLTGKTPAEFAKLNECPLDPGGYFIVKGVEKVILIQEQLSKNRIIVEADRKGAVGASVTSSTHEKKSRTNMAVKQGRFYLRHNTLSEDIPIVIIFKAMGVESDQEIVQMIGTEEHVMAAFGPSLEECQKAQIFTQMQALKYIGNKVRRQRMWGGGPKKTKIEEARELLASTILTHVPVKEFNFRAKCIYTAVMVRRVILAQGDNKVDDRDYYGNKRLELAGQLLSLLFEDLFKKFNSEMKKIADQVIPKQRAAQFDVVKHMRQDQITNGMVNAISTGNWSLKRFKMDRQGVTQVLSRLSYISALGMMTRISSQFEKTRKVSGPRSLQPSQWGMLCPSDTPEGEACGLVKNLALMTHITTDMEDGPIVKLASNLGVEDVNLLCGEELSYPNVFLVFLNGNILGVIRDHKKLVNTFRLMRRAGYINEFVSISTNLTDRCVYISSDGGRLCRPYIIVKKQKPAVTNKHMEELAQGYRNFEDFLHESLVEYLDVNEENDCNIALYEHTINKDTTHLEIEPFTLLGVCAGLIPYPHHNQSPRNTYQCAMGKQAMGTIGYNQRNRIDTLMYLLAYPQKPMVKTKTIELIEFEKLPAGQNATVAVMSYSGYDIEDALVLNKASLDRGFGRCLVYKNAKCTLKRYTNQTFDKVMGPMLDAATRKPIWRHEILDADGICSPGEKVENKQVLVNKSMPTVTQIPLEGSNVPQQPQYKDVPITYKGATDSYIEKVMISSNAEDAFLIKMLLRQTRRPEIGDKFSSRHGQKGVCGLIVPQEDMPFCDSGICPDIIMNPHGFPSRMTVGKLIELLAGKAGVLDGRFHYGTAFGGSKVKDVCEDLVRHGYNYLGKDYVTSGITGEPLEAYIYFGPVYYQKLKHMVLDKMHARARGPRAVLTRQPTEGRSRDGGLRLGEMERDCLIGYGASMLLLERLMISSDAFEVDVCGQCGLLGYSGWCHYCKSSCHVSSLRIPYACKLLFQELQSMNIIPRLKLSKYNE
Chain of UniProt Q93096 (Q93096 whole entry, looked up): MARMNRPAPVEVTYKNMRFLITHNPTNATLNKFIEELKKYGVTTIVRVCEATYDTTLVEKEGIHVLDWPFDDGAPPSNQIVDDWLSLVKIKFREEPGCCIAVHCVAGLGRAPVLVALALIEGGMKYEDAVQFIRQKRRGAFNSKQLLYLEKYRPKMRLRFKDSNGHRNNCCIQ

| Target | log2 fold change |
| --- | --- |
| PPP1R12A (UniProt O14974) | 0.005 |
| PUF60 isoform 2 (UniProt Q9UHX1) | 0.044 |
| PTGES3 (UniProt Q15185) | -0.009 |
| PMM2 (UniProt O15305) | 0.003 |
| POLR2A (UniProt P24928) | -0.014 |
| PTRH2 (UniProt Q9Y3E5) | 0.018 |
| PRKX (UniProt P51817) | -0.754 (active) |
| PIK3C3 (UniProt Q8NEB9) | -0.038 |
| PRKAG1 isoform 3 (UniProt P54619) | -0.008 |
| POLR2K (UniProt P53803) | 0.053 |
| PCYT1A (UniProt P49585) | -0.035 |
| PPIL2 (UniProt Q13356) | -0.028 |
| PTP4A1 (UniProt Q93096) | -0.002 |
| PIP4P1 isoform 2 (UniProt Q86T03) | -0.016 |
| PCLAF (UniProt Q15004) | 0.055 |
| PBX2 (UniProt P40425) | -0.052 |
| POLR2E (UniProt P19388) | -0.013 |
| PNPLA8 (UniProt Q9NP80) | 0.024 |

| Target | log2 fold change |
| --- | --- |
| POM121 (UniProt Q96HA1) | 0.023 |
| PDLIM7 (UniProt Q9NR12) | -0.04 |
| PRKACA (UniProt P17612) | -0.01 |
| POGLUT1 (UniProt Q8NBL1) | 0.039 |
| PRKD2 (UniProt M0R346) | 0.081 |
| PCYT1B (UniProt Q9Y5K3) | -0.063 |
| PIP4K2B (UniProt P78356) | -0.102 |
| PSMA3 (UniProt P25788) | 0.051 |
| PHAX (UniProt Q9H814) | 0.014 |
| PPP2R5A (UniProt Q15172) | -0.036 |
| PPP2R5C isoform 2 (UniProt Q13362) | -0.065 |
| PSMD5 (UniProt Q16401) | 0 |
| PUM1 isoform 3 (UniProt Q14671) | 0.004 |
| PPP1R12B isoform 6 (UniProt O60237) | -0.051 |
| PDE4DIP isoform 4 (UniProt Q5VU43) | 0.023 |
| PLCXD1 (UniProt Q9NUJ7) | -0.061 |
| POLR3B (UniProt Q9NW08) | -0.035 |
| POP1 (UniProt Q99575) | 0.003 |

The targets below were run with CC1=C(SC2=C1C(=N[C@H](C3=NN=C(N32)C)CC(=O)N)C4=CC=C(C=C4)Cl)C in the same assay as above.
Procedure, shortened: as §1

| Target | log2 fold change |
| --- | --- |
| PPP1R12A (UniProt O14974) | 0.057 |
| PUF60 isoform 2 (UniProt Q9UHX1) | 0.097 |
| PTGES3 (UniProt Q15185) | 0.016 |
| PMM2 (UniProt O15305) | 0.046 |
| POLR2A (UniProt P24928) | 0.158 |
| PTRH2 (UniProt Q9Y3E5) | 0.068 |
| PIK3C3 (UniProt Q8NEB9) | 0.005 |
| PRKAG1 isoform 3 (UniProt P54619) | 0.067 |
| POLR2K (UniProt P53803) | 0.06 |
| PCYT1A (UniProt P49585) | 0.005 |
| PPIL2 (UniProt Q13356) | 0.041 |
| PTP4A1 (UniProt Q93096) | 0.109 |
| PIP4P1 isoform 2 (UniProt Q86T03) | -0.106 |
| PCLAF (UniProt Q15004) | -0.022 |
| PBX2 (UniProt P40425) | 0.082 |
| POLR2E (UniProt P19388) | 0.094 |

| Target | log2 fold change |
| --- | --- |
| PNPLA8 (UniProt Q9NP80) | 0.031 |
| POM121 (UniProt Q96HA1) | -0.033 |
| PDLIM7 (UniProt Q9NR12) | 0.044 |
| PRKACA (UniProt P17612) | 0.005 |
| POGLUT1 (UniProt Q8NBL1) | -0.041 |
| PCYT1B (UniProt Q9Y5K3) | -0.003 |
| PIP4K2B (UniProt P78356) | 0.018 |
| PSMA3 (UniProt P25788) | -0.062 |
| PHAX (UniProt Q9H814) | -0.019 |
| PPP2R5A (UniProt Q15172) | 0.07 |
| PSMD5 (UniProt Q16401) | 0.028 |
| PUM1 isoform 3 (UniProt Q14671) | -0.036 |
| PDE4DIP isoform 4 (UniProt Q5VU43) | 0.043 |
| POLR3B (UniProt Q9NW08) | -0.02 |
| POP1 (UniProt Q99575) | -0.028 |

The targets below were run with CC1=C2C(=CC=C1)N=C(N(C2=O)C3=CC=CC=C3C)CN4C=NC5=C(N=CN=C54)N in the same assay as above.
Procedure, shortened: as §1

| Target | log2 fold change |
| --- | --- |
| PPP1R12A (UniProt O14974) | 0.047 |
| PUF60 isoform 2 (UniProt Q9UHX1) | -0.312 |
| PTGES3 (UniProt Q15185) | 0.067 |
| PMM2 (UniProt O15305) | -0.027 |
| POLR2A (UniProt P24928) | 0.031 |
| PTRH2 (UniProt Q9Y3E5) | 0.019 |
| PIK3C3 (UniProt Q8NEB9) | 0.009 |
| PRKAG1 isoform 3 (UniProt P54619) | 0.019 |
| POLR2K (UniProt P53803) | 0.046 |
| PCYT1A (UniProt P49585) | 0.056 |
| PPIL2 (UniProt Q13356) | 0.098 |
| PTP4A1 (UniProt Q93096) | 0.037 |
| PIP4P1 isoform 2 (UniProt Q86T03) | -0.118 |
| PCLAF (UniProt Q15004) | -0.045 |
| PBX2 (UniProt P40425) | -0.011 |
| POLR2E (UniProt P19388) | -0.023 |

| Target | log2 fold change |
| --- | --- |
| PNPLA8 (UniProt Q9NP80) | 0.007 |
| POM121 (UniProt Q96HA1) | 0.026 |
| PDLIM7 (UniProt Q9NR12) | 0.092 |
| PRKACA (UniProt P17612) | -0.053 |
| POGLUT1 (UniProt Q8NBL1) | 0.082 |
| PCYT1B (UniProt Q9Y5K3) | 0.022 |
| PIP4K2B (UniProt P78356) | -0.034 |
| PSMA3 (UniProt P25788) | -0.022 |
| PHAX (UniProt Q9H814) | -0.015 |
| PPP2R5A (UniProt Q15172) | -0.006 |
| PSMD5 (UniProt Q16401) | 0.006 |
| PUM1 isoform 3 (UniProt Q14671) | 0.056 |
| PDE4DIP isoform 4 (UniProt Q5VU43) | 0.046 |
| POLR3B (UniProt Q9NW08) | 0.078 |
| POP1 (UniProt Q99575) | 0.029 |

Source: the supplement of paper PMC10849652
